Measured values published in PubChem BioAssay (NCATS).
Records with an inconclusive call do not appear. The source made the active and inactive calls. Calls follow the shape of the dose curve; as a rule, active = well fitted curve in the direction sought with a large enough effect; inconclusive = small, poorly fitted or top-dose-only effect, or another doubt; inactive = no such curve, though single readings can be large; an effect the other way counts as inactive or inconclusive.

Legend:
[1] = qHTS assay for measurement of the activity of small molecule inhibitors on Zika virus induced Caspase-3 activity in human iPSC derived neural progenitor cells (hNPCs) (AID 1224857); also: nearly all actives have a fitted effect of over 65% in size
Summary of the method: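 After overnight (16–20 h) culture at 350 cells/well, hNPCs get compound, then ZIKV 2 FFU/cell one hour later. Six hours on, Caspase-Glo 3/7 is added and luminescence measured.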

[2] = qHTS assay for measurement of the activity of small molecule inhibitors on Zika virus induced Caspase-3 activity in human astrocytoma cells (AID 1224859)
Summary of the method: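 Inhibition of Zika-induced caspase-3/7 activity: SNB-19 cells, 1 h compound pretreatment, ZIKV 2 FFU/cell for 6 h at 37 C, Caspase-Glo luminescence read-out.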

[3] = qHTS assay to identify small molecule inhibitors of chordoma cells - UCH-1 (AID 1259355); also: nearly all actives have a fitted effect of over 55% in size
Summary of the method: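 A 48hr growth-inhibition format: each drug tested at 15 concentrations together with added auranofin, camptothecin, doxorubicin, rubitecan and topotecan, with cell viability quantified as CellTiter-Glo luminescence.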

[4] = qHTS assay to identify small molecule inhibitors of chordoma cells - UCH-2 (AID 1259356); also: series mostly up to about 46 µM
[5] = P-glycoprotein substrates identified in KB-8-5-11 adenocarcinoma cell line, qHTS therapeutic library screen (AID 1346987); conditions: outcome: dose series up to 44.5 µM; also: nearly all actives have a fitted effect of over 65% in size
Summary of the method: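 Human cervical adenocarcinoma KB-8-5-11 cells, selected in colchicine to over-express P-gp and assayed without it, were exposed for 72 h to titrated compounds. An ATP-based luminescent viability signal gave AC50.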

[6] = NS1 protein of Zika virus - qHTS assay to identify small molecule inhibitors in human HEK 293 cells (AID 1347053); also: series mostly up to about 46 µM; nearly all actives have a fitted effect of over 55% in size
Summary of the method: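 TR-FRET signal from two anti-ZIKV NS1 antibodies quantified NS1 in HEK 293 cells 24 h after MR766 infection at MOI = 0.5; compounds were added 1 h before virus. Uninfected cells and infected cells defined the NS1 normalization range.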

[7] = qHTS of pediatric cancer cell lines to identify multiple opportunities for drug repurposing: Primary screen for TC32 cells (AID 1347089); also: nearly all actives have a fitted effect of over 60% in size
Summary of the method: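 qHTS, TC32, 48 h drug treatment, CellTiter-Glo luminescence as a proxy for metabolically active cells; primary top concentration 46 µM (MIPE 11-pt, NPC 8-pt); confirmatory 11-pt.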

[8] = qHTS of pediatric cancer cell lines to identify multiple opportunities for drug repurposing: Primary screen for DAOY cells (AID 1347090); also: series mostly up to about 46 µM; nearly all actives have a fitted effect of over 55% in size
Summary of the method: (§1)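 Eight- or eleven-point concentration series, 48 h treatment at 37 degrees C in growth media; readout CellTiter-Glo luminescence. Potency and efficacy were taken from the concentration-response curves.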

[9] = qHTS of pediatric cancer cell lines to identify multiple opportunities for drug repurposing: Primary screen for SJ-GBM2 cells (AID 1347091)
Summary of the method: as §1

[10] = qHTS of pediatric cancer cell lines to identify multiple opportunities for drug repurposing: Primary screen for A673 cells (AID 1347092); also: nearly all actives have a fitted effect of over 45% in size
Summary of the method: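 Luminescence from CellTiter-Glo, taken after 15 min at room temperature, served as the proxy for metabolically active cells following 48 h treatment. Both potency and efficacy were taken from curves fitted to the titration data.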

[11] = qHTS of pediatric cancer cell lines to identify multiple opportunities for drug repurposing: Primary screen for SK-N-MC cells (AID 1347093); also: series mostly up to about 46 µM
Summary of the method: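 Metabolically active cells were quantified by ATP-dependent luminescence (CellTiter-Glo, 15 min at room temperature) following 48 h treatment. Cells had been plated at 500-1,000 per well and settled for 5 h beforehand.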

[12] = qHTS of pediatric cancer cell lines to identify multiple opportunities for drug repurposing: Primary screen for BT-37 cells (AID 1347094); also: series mostly up to about 57 µM
Summary of the method: (§2)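 Readout: CellTiter-Glo luminescence, 48 h treatment. Controls DMSO (neutral) and bortezomib 2.3 µM final (positive). Potency and efficacy taken from primary-screen concentration-response curves.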

[13] = qHTS of pediatric cancer cell lines to identify multiple opportunities for drug repurposing: Primary screen for NB-EBc1 cells (AID 1347095)
Summary of the method: as §2

[14] = qHTS of pediatric cancer cell lines to identify multiple opportunities for drug repurposing: Primary screen for U-2 OS cells (AID 1347096); also: nearly all actives have a fitted effect of over 50% in size
Summary of the method: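 Cells (500-1,000/well) in growth media were settled 5 h at 37 degrees C, then given compounds for 48 h. Viability was read as CellTiter-Glo luminescence. Primary runs used MIPE at 11 points (0.78 nM-46 µM) and NPC at 8 points (0.59 nM-46 µM); follow-ups used 11 points.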

[15] = qHTS of pediatric cancer cell lines to identify multiple opportunities for drug repurposing: Primary screen for Saos-2 cells (AID 1347097); also: nearly all actives have a fitted effect of over 40% in size
Summary of the method: as §2

[16] = qHTS of pediatric cancer cell lines to identify multiple opportunities for drug repurposing: Primary screen for SK-N-SH cells (AID 1347098); also: nearly all actives have a fitted effect of over 65% in size
Summary of the method: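 Cells (500-1,000/well) rested 5 h, then received compounds for 48 h; metabolically active cells were measured by CellTiter-Glo luminescence. Final concentrations spanned up to 46 µM (MIPE, 11-point) or 0.59 nM-46 µM (NPC, 8-point) in primary screens, 11-point in follow-ups.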

[17] = P-glycoprotein substrates identified in KB-3-1 adenocarcinoma cell line, qHTS therapeutic library screen (AID 1346986); conditions: outcome: dose series up to 44.5 µM; also: nearly all actives have a fitted effect of over 60% in size
Summary of the method: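 Using luminescence to quantify ATP, parental and P-gp-overexpressing KB cells were compared after 72 h compound titration. KB-8-5-11 was also run with the P-gp inhibitor tariquidar.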

Measured: Potency

Cc1c(C(=O)NCCO)[n+](=O)c2ccccc2n1[O-]
not listed: [17]
inactive: all other assays above

COc1nccnc1NS(=O)(=O)c1ccc(N)cc1
not listed: [17]
inactive: all other assays above

CC(C)C[C@@H](N)C(=O)O
not listed: [11]
inactive: all other assays above

CN1CCCN=C1COC(=O)C(O)(c1ccccc1)C1CCCCC1 (stereo not given)
not listed: [17]
inactive: all other assays above

CC(=O)[C@@]1(O)CC[C@H]2[C@@H]3C[C@H](C)C4=CC(=O)C=C[C@]4(C)[C@@]3(F)[C@@H](O)C[C@@]21C
not listed: [10] | [17]
inactive: all other assays above

Cc1c(I)c(=O)n(-c2ccccc2)n1C
not listed: [10] | [17]
inactive: all other assays above

CCCCCCCCCCC(CO)CCCCCCCC (stereo not given)
not listed: [13] | [16] | [17]
inactive: all other assays above

CC(=O)OCC(=O)[C@@]1(O)CC[C@H]2[C@@H]3CCC4=CC(=O)C=C[C@]4(C)[C@@]3(F)[C@@H](O)C[C@@]21C
not listed: [17]
inactive: all other assays above

C[C@H]1COc2c(C3(N)CC3)c(F)cc3c(=O)c(C(=O)O)cn1c23
not listed: [13] | [17]
inactive: all other assays above

Cn1c(=O)c2c(ncn2CCO)n(C)c1=O
not listed: [11] | [17]
inactive: all other assays above

O=C(O)Cn1c(C(=O)Nc2nc(-c3ccccc3Cl)cs2)cc2ccccc21
not listed: [11] | [16] | [17]
inactive: all other assays above

NC(=O)CCCCC1CCSS1 (stereo not given)
not listed: [13] | [17]
inactive: all other assays above

O[C@@H]1CO[C@H]2[C@@H]1OC[C@@H]2O
not listed: [10] | [17]
inactive: all other assays above

CCCCCCCC(=O)OCC(O)CO (stereo not given)
not listed: [13] | [17]
inactive: all other assays above

C[N+](C)(C)CC(O)CC(=O)[O-] (stereo not given)
not listed: [15] | [17]
inactive: all other assays above

CN1CCN(C(=O)C2CCCCC2)CC1
not listed: [17]
inactive: all other assays above

C[N+]1(C)CCCC(OC(=O)C(O)(c2ccccc2)c2ccccc2)C1 (stereo not given)
not listed: [17]
inactive: all other assays above
